Test results: PubChem BioAssay (NCATS)
Inconclusive results are not listed. The source made the active and inactive calls. Calls come from the whole dose curve; as a rule, active = well fitted inhibition curve with a large enough effect; inconclusive = small, poorly fitted or top-dose-only effect; inactive = flat fitted curve, though single readings scatter.

Each compound was assayed on W2 (assay: qHTS profiling for inhibitors of Plasmodium falciparum proliferation (AID 504749; note: nearly all actives have a fitted effect of over 60% in size;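 for activity, negative = inhibition: 0% = DMSO vehicle and full inhibition = artemisinin control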)). Conditions: P. falciparum in erythrocytes, SYBR Green DNA, 72 h; series mostly up to 28.7 µM; activity, negative = inhibition: at the top concentration.
Outline: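 Fluorescence of SYBR Green-bound parasite DNA, read at 485/535 nm, served as the growth measure. Infected erythrocytes were cultured with compound 72 h; artemisinin (0.29 uM) and DMSO wells defined the normalization range.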
Potency is the fitted concentration of half-maximal effect.

Row | SMILES | activity, negative = inhibition | Potency
1 | O=C(NCCO[N+](=O)[O-])c1cccnc1 | -4.7% (inactive) | 
2 | CC1(C)NC(=O)N(c2ccc([N+](=O)[O-])c(C(F)(F)F)c2)C1=O | -6.68% (inactive) | 
3 | Cc1cc(=O)c2c(O)c3c(O)cc(=O)c4c3c3c(cc(O)c1c23)C(C)(C)C=4O |  | 1350 nM (active)
4 | CNC[C@@H](O)[C@@H](O)[C@H](O)[C@H](O)CO | 13.6% (inactive) | 
5 | c1ccc2[nH]c(-c3cscn3)nc2c1 | -4.56% (inactive) | 
6 | Nc1ccc(S(N)(=O)=O)cc1 | 12.7% (inactive) | 
7 | CCOC(=O)c1c(C)n(C)c2ccc(O)cc12 | 12.5% (inactive) | 
8 | CC(C)[C@H](N)C(=O)OCCOCn1cnc2c(=O)[nH]c(N)nc21 | 12.4% (inactive) | 
9 | O=C(O)c1cccnc1Nc1cccc(C(F)(F)F)c1 | -1.18% (inactive) | 
10 | Cc1ccc(NC(=O)c2ccc(CN3CCN(C)CC3)cc2)cc1Nc1nccc(-c2cccnc2)n1 |  | 6010 nM (active)
11 | Cc1cc(=O)oc2cc(O)ccc12 | -1.92% [at 12.8 µM] (inactive) | 
12 | N[C@@H](Cc1cc(I)c(Oc2cc(I)c(O)c(I)c2)c(I)c1)C(=O)O | -1.12% (inactive) | 
13 | CN1CCC(=C2c3ccccc3CCc3sccc32)CC1 |  | 1510 nM (active)
14 | CCC(C)(Oc1ccc(C2(c3ccc(OC(C)(CC)C(=O)O)cc3)CCCCC2)cc1)C(=O)O (stereo not given) | 0.634% (inactive) | 
15 | CC(S)C(=O)NCC(=O)O (stereo not given) | -25% (inactive) | 
16 | C[C@H](Cn1cnc2c(N)ncnc21)OCP(=O)(O)O | 0.395% (inactive) | 
17 | COCCCOc1ccnc(CS(=O)c2nc3ccccc3[nH]2)c1C (stereo not given) |  | 1070 nM (active)
18 | CCOc1cc(CC(=O)N[C@@H](CC(C)C)c2ccccc2N2CCCCC2)ccc1C(=O)O | 9.81% [at 12.8 µM] (inactive) | 
19 | CCCCc1ccc2nc(NC(=O)OC)[nH]c2c1 | -2.32% [at 12.8 µM] (inactive) | 
20 | CNC[C@H](O)c1ccc(O)c(O)c1 | -0.522% (inactive) | 
